± gives the standard deviation of the averaged measurements.
Legend:
[1] = system: DLD1; assay: cell viability (CellTiter-Glo) relative to plate median (fraction of plate median); higher = more viable cells; conditions: 5 µM; treatment time 24 h; reporter: 7TFP
How it was run: (§1)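 Colorectal cancer lines with stably integrated lentiviral TCF/Wnt firefly luciferase reporters received library compounds at a final 5 µM, 24 h after seeding into 384-well plates, for a 24 h exposure. Reported figures are plate-median-normalised firefly luciferase or CellTiterGlo luminescence per well. They average two independent replicates.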

[2] = system: HCT116; assay: as above; conditions: 5 µM; treatment time 24 h; reporter: TCF4/Wnt
How it was run: as §1

[3] = system: SW480; assay: as above; conditions: 5 µM; treatment time 24 h; reporter: 7TFP
How it was run: as §1

[4] = system: DLD1; assay: TCF/Wnt firefly luciferase reporter signal relative to plate median (fraction of plate median); higher = higher Wnt reporter signal; conditions: 5 µM; treatment time 24 h; reporter: 7TFP
How it was run: as §1

[5] = system: SW480; assay: as above; conditions: 5 µM; treatment time 24 h; reporter: 7TFP
How it was run: as §1

Compound	cell viability [1]	cell viability [2]	cell viability [3]	TCF/Wnt firefly luciferase reporter signal [4]	TCF/Wnt firefly luciferase reporter signal [5]
CCCN(CCC)CCc1cccc2c1CC(=O)N2	1.02 ± 0.059	1.08 ± 0.014	1.01 ± 0.044	1.18 ± 0.092	1.07 ± 0.028
OC(CCN1CCCCC1)(c1ccccc1)C1CC2C=CC1C2 (stereo not given)	0.9145 ± 0.0021	1.01 ± 0.12	0.947 ± 0.052	0.92 ± 0.23	0.835 ± 0.028
CC1=NN(c2ccccc2)C(=O)C1	1.03 ± 0.054	0.921 ± 0.021	1.03 ± 0.06	0.979 ± 0.14	1.01 ± 0.025
NC[C@H](O)c1ccc(O)c(O)c1	1.02 ± 0.035	0.95 ± 0.071	1.005 ± 0.0071	0.962 ± 0.069	0.9835 ± 0.0078
CCN(Cc1ccncc1)C(=O)C(CO)c1ccccc1 (stereo not given)	0.9915 ± 0.0035	0.976 ± 0.048	1.04 ± 0.021	1.04 ± 0.057	1.08 ± 0.078
Fc1ccc(C(c2ccc(F)cc2)N2CCN(C/C=C/c3ccccc3)CC2)cc1	1.06 ± 0.042	0.962 ± 0.069	1.06 ± 0.057	0.961 ± 0.18	0.917 ± 0.016
C[C@@H]1CC2C3C[C@H](F)C4=CC(=O)C=C[C@]4(C)[C@@]3(F)[C@@H](O)C[C@]2(C)[C@@]1(O)C(=O)COC(=O)C(C)(C)C (stereo not given in full)	1.01 ± 0.021	0.925 ± 0.039	1 ± 0.025	1.16 ± 0.064	1.085 ± 0.0071
CC(=O)[C@H]1CC[C@H]2[C@@H]3CC=C4C[C@@H](OC(=O)CCC(=O)O)CC[C@]4(C)[C@H]3CC[C@]12C	1.02 ± 0.021	1.01 ± 0.018	0.975 ± 0.033	0.97 ± 0.03	1.1 ± 0.028
C=C1C2CC[C@@]3(C)[C@H](c4ccoc4)OC(=O)C[C@]13O[C@H]1CC(=O)C(C)(C)[C@H](C(O)C(=O)OC)[C@@]21C (stereo not given in full)	0.97 ± 0.042	1.01 ± 0.087	0.991 ± 0.055	1.02 ± 0.11	1.02 ± 0.047
CCC1=C[C@@H]2CN(C1)Cc1c([nH]c3ccccc13)[C@@](C(=O)OC)(c1cc3c(cc1OC)N(C)[C@H]1[C@@](O)(C(=O)OC)[C@H](OC(C)=O)[C@]4(CC)C=CCN5CC[C@]31[C@@H]54)C2	1 ± 0.11	0.544 ± 0.17	1.12 ± 0.11	0.911 ± 0.13	0.892 ± 0.12
C=C1C2CCC3(C)C(c4ccoc4)OC(=O)CC13OC1CC(=O)C(C)(C)C(CC(=O)OC)C12C (stereo not given)	0.97 ± 0.012	0.934 ± 0.0099	0.925 ± 0.044	1.04 ± 0.12	1.09 ± 0.13
COc1ccc([C@H]2COc3c(ccc(O)c3OC)C2)c(OC)c1O	1.01 ± 0.038	0.95 ± 0.052	1.03 ± 0.014	0.987 ± 0.13	0.878 ± 0.069
Nc1ccccc1C(=O)CC(N)C(=O)O (stereo not given)	1.01	1.05 ± 0.1	0.994 ± 0.023	1.31 ± 0.05	1.08 ± 0.014
Nc1[nH]cnc2ncnc1-2	1.2	1.1 ± 0.071	1.82 ± 0.028	0.981 ± 0.012	1.65 ± 0.26
Cc1cccc(C)c1OCC(C)N (stereo not given)	0.988 ± 0.059	0.983 ± 0.12	1.06	1.19 ± 0.078	1.05 ± 0.1
CC(=O)Nc1ccccc1	0.977 ± 0.02	0.97 ± 0.043	0.966 ± 0.0042	1.05 ± 0.11	0.975 ± 0.028
O=C1C(O)=C(O)C(=O)C(O)=C1O	0.96 ± 0.03	0.997 ± 0.1	0.944 ± 0.015	0.829 ± 0.011	0.822 ± 0.056
CC1CCc2cc(F)cc3c(=O)c(C(=O)O)cn1c23 (stereo not given)	1.05 ± 0.071	1.05 ± 0.15	0.972 ± 0.013	0.953 ± 0.039	1.07 ± 0.014
C[C@]12C=CC(=O)C=C1CC[C@@H]1[C@@H]2[C@@H](O)C[C@@]2(C)[C@H]1CC[C@]2(O)C(=O)CO	1.01 ± 0.014	1.09 ± 0.035	1.04 ± 0.069	1.03 ± 0.035	1.04 ± 0.088
CC(C)c1c(O)ccc2c1CCC1[C@@](C)(C=O)CCC[C@]21C (stereo not given in full)	1.03 ± 0.021	1.01 ± 0.031	0.965 ± 0.04	1.03 ± 0.014	1.08 ± 0.028
COc1ccc2c(c1)OCC(Cc1ccc(OC)c(OC)c1)C2=O (stereo not given)	0.995 ± 0.05	1.1 ± 0.092	1.02 ± 0.044	0.997 ± 0.15	1.035 ± 0.0071
Nc1c2c(nc3ccccc13)CCCC2O (stereo not given)	1.01 ± 0.018	1.12 ± 0.028	0.954 ± 0.021	0.932 ± 0.016	0.931 ± 0.03
CC(=O)O[C@@](C)(CCC=C(C)C)C1CC=C(C)CC1 (stereo not given in full)	0.974 ± 0.066	1.02 ± 0.021	0.993 ± 0.067	0.9845 ± 0.0021	1.08 ± 0.028
CO[C@H]1C[C@H](O[C@@H]2/C(C)=C/C[C@@H]3C[C@@H](C[C@]4(CC[C@H](C)[C@@H](C5CCCCC5)O4)O3)OC(=O)[C@@H]3C=C(C)/C(=N/O)[C@H]4OC/C(=C\C=C\[C@@H]2C)[C@]43O)O[C@@H](C)[C@@H]1O	0.919 ± 0.021	0.962 ± 0.038	0.962 ± 0.037	1.05 ± 0.021	1.08 ± 0.035
CC1(C)O[C@@H]2C[C@H]3[C@@H]4C[C@H](F)C5=CC(=O)CC[C@]5(C)[C@H]4[C@@H](O)C[C@]3(C)[C@]2(C(=O)CO)O1	1.01 ± 0.025	1.025 ± 0.0071	1.02 ± 0.047	0.949 ± 0.087	1.04 ± 0.073
O=C(O)c1cc(-c2ccc(F)cc2F)ccc1O	0.973 ± 0.0042	1.07 ± 0.057	1.01 ± 0.021	1.32 ± 0.13	1.16 ± 0.021
C1N2CN3CN1CN(C2)C3	1.04 ± 0.085	1.08 ± 0.12	0.978 ± 0.028	0.985 ± 0.05	1.02 ± 0.028

Source: the supplement of paper PMC6522484
